Assay outcomes: PubChem, National Center for Advancing Translational Sciences (NCATS)
Many of the other results were omitted from the sample, so hits are more common in it than they were.
Giardia kill = Giardia lamblia killing | Giardia lamblia trophozoite viability | activity change, % at 7.66 µM, hits read low | 340,000 tested, 0.15% active; in the data active = activity change below about -80%; inconclusive = between about -30% and that limit;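 note: parasites exposed to compound for two days anaerobically before the ATP read; % is set by controls: 0 for no effect and ±100 for the full control effect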
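Anaerobic 48 hrs incubation at 37 deg C of 100 trophozoites/well with test compounds; ATPLite 1-Step luminescence, 15-30 min RT, reports cellular ATP as viability.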
Gal4-VP16 FLuc = counter-screen for ROR gamma inhibitors: Gal4-VP16 reporter | Potency, µM (titrated, usually from 53.6 µM), without a hit: at the top dose activity, negative = inhibition, hits mostly inhibitors | 310,000 tested, 3.5% active | Drosophila S2 Gal4-VP16 UAS-luciferase, luminescence, 20 h;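 note: Gal4-VP16 expression switched on by copper sulfate through the metallothionein promoter; potency is the fitted concentration of half-maximal effect; % is set by controls: 0 for no effect and ±100 for the full control effect; nearly all actives have a fitted effect of over 50% in size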
ERG Ets-DNA blk = blocks human ERG Ets domain binding to DNA | Potency, µM (series often up to 76.9 µM), inactives show at the top dose FP activity, negative = inhibition, usual class: inhibitors | AID 624246 | 370,000 tested, 0.028% active | fluorescence polarization, His-ERG Ets domain / labelled DNA; active = well fitted inhibition curve with a large enough effect in the polarisation, with a control signal flat; inconclusive = small, poorly fitted or top-dose-only effect, or effect the other way, or a change in a side signal; inactive = no such curve, though single readings can be large or run the other way; the % refers to the polarisation;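 note: polarization taken with two DNA probes labelled with fluorescein and Texas red; potency is the fitted concentration of half-maximal effect; % of control where 0% means no effect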
Target sequence (P11308 whole entry, looked up, the tested form may be a part): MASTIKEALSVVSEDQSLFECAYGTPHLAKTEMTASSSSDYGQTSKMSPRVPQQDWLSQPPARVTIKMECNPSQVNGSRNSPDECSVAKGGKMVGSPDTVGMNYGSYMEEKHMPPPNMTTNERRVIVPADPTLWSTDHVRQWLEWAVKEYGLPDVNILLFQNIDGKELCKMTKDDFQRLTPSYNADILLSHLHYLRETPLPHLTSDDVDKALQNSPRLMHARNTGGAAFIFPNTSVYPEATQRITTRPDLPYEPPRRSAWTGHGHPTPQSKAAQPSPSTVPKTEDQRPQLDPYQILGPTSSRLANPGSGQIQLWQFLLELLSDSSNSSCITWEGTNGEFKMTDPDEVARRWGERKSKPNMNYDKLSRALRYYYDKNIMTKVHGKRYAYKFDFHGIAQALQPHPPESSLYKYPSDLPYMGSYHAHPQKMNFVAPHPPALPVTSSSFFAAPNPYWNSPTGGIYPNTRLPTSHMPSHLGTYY
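His-tagged ERG Ets domain (1 uM in the protein solution; 300mM KCl, 50mM Tris-HCl, 1mM EDTA, 1mM DTT, pH 7.5) received compound, then a probe mix of 5 nM fluorescein-DNA and 100nM Texas-615-DNA. Fluorescence polarization was read for both dyes.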
Integrin act MD = integrin-mediated muscular dystrophy alleviation activation | alpha7betagal myoblasts, beta-gal FDG fluorescence, 48 h | Potency, µM (top dose mostly 38.3 µM), inactives show at the highest dose activation, usual class: activators | 350,000 tested, 0.064% active | AID 624291;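 note: potency is the fitted concentration of half-maximal effect; 100% = response of the positive control SU9516; nearly all actives have a fitted effect of over 60% in size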
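Alpha7betagal+/- myoblasts (passage 13) were plated 16-24 hr, then exposed to compounds (1:260 dilution of DMSO stock) for 48 hours at 37C. After MPER lysis, β-galactosidase reporter activity was read as FDG fluorescence (ex 480/em 540) after 30 minutes.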
RORgamma inh = inhibitors of mouse ROR gamma transcriptional activity. AID 2551. 310,000 tested, 5.4% active. Potency, µM (top dose mostly 53.6 µM), inactives show top-dose activity change, negative = inhibition, hits mostly inhibitors. P51450. Drosophila S2 Gal4-RORgamma UAS-luciferase reporter, 20 h; note: potency is the fitted concentration of half-maximal effect; % is set by controls: 0 for no effect and ±100 for the full control effect; nearly all actives have a fitted effect of over 60% in size
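Luminescence from a UAS-regulated Photinus luciferase reporter in stably transfected Drosophila Schneider cells is measured; decreased signal marks ROR gamma inhibition. Fusion expression is induced by 700 uM copper sulfate for 20 hr.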
Numbers without * were called inactive; ? = inconclusive; . = no result given; [ ] = another dose, or the depositor's remark. Unless noted, calls come from the whole dose curve; as a rule, active = well fitted curve in the direction sought with a large enough effect; inconclusive = small, poorly fitted or top-dose-only effect, or another doubt; inactive = no such curve, though single readings can be large; an effect the other way counts as inactive or inconclusive.

SMILES | Giardia kill | Gal4-VP16 FLuc | ERG Ets-DNA blk | Integrin act MD | RORgamma inh
Nc1nc(=S)[nH]c2c1C1(CCCC1)Cc1ccccc1-2 | 50 | 8.9µM* | 10% | 24% | 6.3µM*
Nc1cccc(-c2nc3ccccc3[nH]2)c1 | -2 | -3% | -5% | 0%[7.66 µM] | ?
CC1=C(C(=O)Nc2cccnc2)C(c2ccccc2)n2nc(SCc3ccccc3Cl)nc2N1 (stereo not drawn) | . | . | -3% | . | .
CO[C@@H]1COC(=O)CC=C[C@@H](C)[C@@H]2C=C[C@@H](O)[C@@H](COC(=O)C/C=C\[C@H]1C)O2 | . | -3%[10 µM] | . | . | 30%[10 µM]
CC(=O)N1c2ccccc2C2(O)N=C(C)SC12 (stereo not drawn) | 15 | 4.5µM* | -7% | 12% | 7.9µM*
O=C(Oc1ccc(Br)cc1C(=S)N1CCOCC1)c1ccc([N+](=O)[O-])cc1[N+](=O)[O-] | 7 | -25% | -4% | 0% | -18%
CCc1ccc(-n2c(Cn3nc(C(F)(F)F)cc3C)n[nH]c2=S)cc1 | 10 | ? | -2% | 19% | 4µM*
CCn1c(SCC(N)=O)nc2sc3c(c2c1=O)CCCC3 | 5 | ? | 10% | 17% | 11µM*
Cc1c(C(=O)NN)sc(-c2ccccc2)c1C#N | -1 | ? | -3% | -12% | 10µM*
O=C1C2CC=CCC2C(=O)N1c1ccc(N2CCN(c3ccccn3)CC2)c([N+](=O)[O-])c1 (stereo not drawn) | 20 | 4.5µM* | 11% | 19% | -81%
Cc1cc(C)c2c(=O)n(CC(=O)NCCCN3CCN(c4ccccc4F)CC3)sc2n1 | -9 | 5µM* | -3% | -72% | 3.5µM*
Cc1ccccc1OCc1nc2ccccc2c(=O)n1/N=C/c1cccc([N+](=O)[O-])c1 | -1 | -19% | -3% | -5% | -9%
Nc1c(Cl)ncnc1N/N=C/c1ccc2ccccc2n1 | -7 | 1µM* | -7% | -44% | 0.4µM*
CCOc1ccc(NC(=S)NC(=O)Cc2ccccc2)cc1 | 1 | 10µM* | -28% | 31% | 4µM*
O=C(CSc1ccc2ccccc2n1)N/N=C/c1ccccc1O | 13 | 3.2µM* | 1% | -1% | 1.4µM*
COc1ccc(N(CC(=O)NCCC2=CCCCC2)S(=O)(=O)c2ccccc2)c(OC)c1 | 8 | 19%[10 µM] | -2% | 16% | 26%
COC(=O)c1cccc(Nc2nc3ccccc3nc2C)c1 | 0 | 13µM* | -2% | -6% | -27%
O=C1C(=O)N(C2CCN(C(=O)c3ccc(Cl)cc3)CC2)CCN1Cc1ccc(F)cc1 | . | . | -5% | . | .
CC(CCN1CCN(CCO)CC1)c1ccccc1 (stereo not drawn) | -21 | 3% | -28% | 0% | 2.8µM*
O=C(N/N=C/c1ccc(Cl)cc1)c1ccc2c(c1)OCO2 | 8 | 6% | 11% | 0% | -16%
S=C(NC1CCCCC1)N(CCc1ccccc1)CCc1ccccc1 | -8 | 10µM* | 7% | -42% | 10µM*
CC1(C)CC2(C)OC(=N)C1(C#N)C2(C#N)C#N (stereo not drawn) | -24 | ? | 1% | 2% | 7.9µM*
O=C(CCl)Nc1cc(-c2ccccc2)nn1-c1ccccc1 | 7 | ? | 4% | -65% | 14µM*
CC1CCN(C(=S)NC(=O)c2cccc([N+](=O)[O-])c2)CC1 | 6 | 0.63µM* | 6% | -4% | 0.71µM*
O=c1cc(/C=C/c2ccccc2)oc2ccccc12 | -6 | ? | -1% | -45% | ?
SMILES | Giardia kill | Gal4-VP16 FLuc | ERG Ets-DNA blk | Integrin act MD | RORgamma inh
COc1ccc(-c2noc(CSc3nnc(-c4ccncc4)n3-c3ccc(OC)cc3)n2)cc1 | . | . | -2% | . | .
CCC(C)(C)C(=O)O[C@@H]1C[C@H](C)C=C2C=C[C@H](C)[C@@H](CC[C@H]3C[C@@H](O)CC(=O)O3)[C@H]21 | . | -5%[17 µM] | . | . | 15%[2.98 µM]
FC(F)(F)c1ccc2c(c1)NCC1CCCN21 (stereo not drawn) | 0 | -2% | 13% | 15% | 11%
N#CC1=C(SCC(=O)NC23CC4CC(CC(C4)C2)C3)NC(=O)C(C#N)C12CCCCC2 (stereo not drawn) | 17 | 16µM* | -3% | -29% | ?
S=c1[nH]c(-c2ccccc2)cn1-c1ccccc1 | 2 | 10µM* | -6% | -20% | 10µM*
CC1=NN(C(=O)CSCc2ccccc2)C(O)(c2ccccc2)C1 (stereo not drawn) | -10 | 13µM* | 0% | 1% | ?
CC1CN(C(=S)Nc2cccc(Cl)c2Cl)CC(C)O1 (stereo not drawn) | -7 | ? | 14% | 24% | 18µM*
CN1CCC(=NNC(=O)CSCc2ccccc2)CC1 | -13 | -4% | . | 7% | 17%
CCCCCCn1c(SCC(=O)Nc2cc(C)on2)nc2ccccc2c1=O | -2 | 8%[0.365 µM] | -3% | 8% | 4µM*
NNC(=S)Nc1ccc(OC(F)(F)F)cc1 | -30 | ? | -2% | 7% | ?
COc1cc2c(cc1NC(=O)COC(=O)C(CCSC)NC(=O)c1ccccc1Cl)oc1ccccc12 (stereo not drawn) | -18 | ? | 1% | -9% | 10µM*
COc1ccc(CCNc2nc(C)nc3c2oc2ccccc23)cc1OC | -18 | -10% | 1% | -39% | 1%
Cc1csc(NC(=O)c2cc3c(s2)CCCCC3)n1 | ? | 4µM* | -4% | 19% | 2.8µM*
COc1ccccc1OCCN1CSC(=S)N(C)C1 | 9 | ? | -7% | -46% | ?
CCN(c1ccc(NC(=O)COC(=O)c2cc3ccccc3oc2=O)cc1)C(C)C | 15 | 1% | -25% | -15% | 15%
Cc1ccc(NC(=S)Nc2ccc3cn[nH]c3c2)c(C)c1 | -6 | -10% | 6% | 11% | ?
CC(C)Sc1ncc(Cl)c(C(=O)Nc2nc3ccc(S(C)(=O)=O)cc3s2)n1 | . | . | 4% | . | .
COCCN(Cc1cc2cc(C)ccc2n2nnnc12)C(=S)Nc1cccc(C)c1 | -3 | -10% | 5% | 0% | ?
CC(C)(C)Nc1nc(NN)nc(NC(C)(C)C)n1 | -14 | 20µM* | -9% | -22% | 7.1µM*
O=C(c1ccco1)N1CCN(C(=O)c2ccccc2OCc2ccc(Cl)cc2)CC1 | 2 | . | 1% | -15% | .
O=C(CCCc1nc2ccccc2s1)NNC(=O)CCN1CCN(Cc2ccccc2)CC1 | -22 | -10% | -6% | -6% | 17%
CCOC(=O)N1CCN(C(=S)NC(=O)/C=C/c2ccc(C)cc2)CC1 | 17 | 5.6µM* | -2% | ? | 5µM*
Cn1c(=O)c2c(nc(NCCc3ccccc3)n2Cc2ccc(Cl)c(Cl)c2)n(C)c1=O | . | . | 6% | . | .
